In PubChem BioAssay (NCATS):
Inconclusive results are not listed. A call without a number means that no potency is given here. The source made the active and inactive calls. The call rests on the fitted dose curve; in most records, active means well fitted cell-killing curve with a large enough effect; inconclusive means small, poorly fitted or top-dose-only effect; inactive means flat fitted curve, though single readings scatter.

experiment: Quantitative highthroughput screen to assess conditional lethalithy of NOMO1 cells grown in RPMI1640 with untreated serum (RPMI+s) (AID 1963876); conditions: NOMO1 AML cells in RPMI+serum, CellTiter-Glo viability, 48 h; series mostly up to 45.8 µM; further: nearly all actives have a fitted effect of over 35% in size
From the text: Assay Provider: Jason Cantor Ph.D.
Department of Biochemistry
University of Wisconsin-Madison, Madison, WI, USA
Chemical screening studies have identified drug sensitivities across hundreds of cancer cell lines but most putative therapeutics fail to translate. Discovery and development of drug candidates in models that more accurately reflect nutrient levels in human blood is a major challenge. Here we performed high-throughput screens in conventional versus Human Plasma-Like Medium (HPLM) to identify compounds that were "missed" when screening using the artificial culture condition. Sets of conditional anticancer compounds spanned phases of clinical development and included non-oncology drugs were assessed. […] We also traced conditional phenotypes for several chemotherapeutics to availability of HPLM-specific metabolites and confirmed others for compounds whose reported targets are encoded by nonessential genes. Our findings establish generalizable strategies for exploiting conditional lethality in HPLM to reveal therapeutic candidates and mechanisms of action in cancer cells.
Described herein are the results of each viability screens against three cell lines: NOMO1 (an acute myeloid leukemia cell line); P12-Ichikawa (a T-cell acute lymphoblastic leukemia); and SEM (a B-cell ALL). Each assay was screened using 3 different cell culture media: homemade human plasma-Like medium with 10% dialyzed fetal bovine serum (HPLM+ds); RPMI1640 with 10% untreated FBS and 5mM glucose (RPMI+s); and RPMI1640 with 10% dialyzed fetal bovine serum and 5 mM glucose (RPMI+ds).
PROTOCOL TABLE (as described by Inglese J, Shamu CE and Guy RK. 2007)
SEQUENCE No. (e.g., 1, 2, 3, etc.); […] (e.g., Cells, Incubation, Reagent, etc.); VALUE and DESCRIPTION.
1; Cells; 5 uL; white, solid bottom 1536-well Greiner assay plate.
2; Compounds; 23 nL; Kalypsis pin tool (Wako USA) equipped with a 1536-well pin head to transfer to the assay plates.
3; Incubation; 48 hours; 37C incubation.
4; Reagent; 3 uL; CellTiter Glo (Promega).
5; Incubation; 5 min, room temperature
6; Detection; Luminescence, Viewlux PerkinElmer.
NOTES (numbers refer to Sequence numbers above)
1. Briefly, 5 ul of cell reagent was dispensed using a Multidrop Combi Dispenser. The NOMO1 and SEM cells were plated at 500 cells/well and the P12-Ichikawa line at 1000 cells/well.
2. After seeding the cells, 23 nL of MIPE 4.1 library compounds (in DMSO) were added to each plate using a Kalypsys 1536 Pintool dispenser. Bortezomib at final concentration of […] and DMSO were added to each plate as positive and negative controls respectively. For each screen, MIPE 4.1 compounds were added over an eleven-point concentration range […] in 3-fold dilutions.
3. Each plate was covered with a stainless steel gasketed lid to prevent evaporation and incubated for 48 hour at 37C, 95% relative humidity, and 5% CO2.
4-5. Three microliter CellTilter-GloTM luminescent substrate mix (Promega) reagent was added to the assay plate and incubated at room temperature for 5 min.
6. The luminescence signal was measured using a ViewLux (PerkinElmer) multiplate reader with a 2 second exposure time per plate. Data for each compound were normalized as percent viability such that measurements for DMSO and the empty well controls in each plate were defined as 100% and 0%, respectively.
Potency means the concentration at half of the fitted maximal effect.

Row | Compound | Potency
1 | O=c1[nH]c2ccccc2n1C1CCN(Cc2ccc(-c3[nH]c4cc5ncnc5cc4nc3-c3ccccc3)cc2)CC1 | inactive
2 | COC1=CC(C)=C[C@@H](C)[C@@H](O)[C@@H](C)CC(C)=CC=C[C@H](OC)[C@H]([C@@H](C)[C@@H](O)[C@H](C)[C@@]2(O)C[C@@H](O)[C@H](C)[C@@H](C(C)C)O2)OC1=O | 105 nM (active)
3 | CCCC(C)(COC(N)=O)COC(=O)NC(C)C (stereo not given) | inactive
4 | O=C(Nc1ccncc1)C(=O)c1cn(Cc2ccc(Cl)cc2)c2ccccc12 | 132 nM (active)
5 | O=C1CC[C@@]2(O)[C@H]3Cc4ccc(O)c5c4[C@@]2(CCN3CC2CC2)[C@H]1O5 | 7430 nM (active)
6 | O=P1(NCCCl)OCCCN1CCCl (stereo not given) | inactive
7 | O=C(Oc1ccc([N+](=O)[O-])cc1)N1CCC(C(O)(c2ccc3c(c2)OCO3)c2ccc3c(c2)OCO3)CC1 | inactive
8 | Cn1c(CCCC(=O)O)nc2cc(N(CCCl)CCCl)ccc21 | inactive
9 | Oc1ccc2c3c1O[C@H]1c4[nH]c5c(c4C[C@@]4(O)[C@@H](C2)N(CC2CC2)CC[C@]314)C[C@@]1(O)[C@H]2Cc3ccc(O)c4c3[C@@]1(CCN2CC1CC1)[C@H]5O4 | inactive
10 | O=c1[nH]c2ccc(Cl)cc2c(N[C@@H]2CN3CCC2CC3)c1-c1nc2ccccc2[nH]1 | 132 nM (active)
11 | CCCC[N+]1(C)[C@H]2CC(OC(=O)[C@H](CO)c3ccccc3)C[C@H]1[C@H]1O[C@H]12 (stereo not given in full) | 18700 nM (active)
12 | C#CCN(C)[C@H](C)Cc1ccccc1 | inactive
13 | C[C@]12Cc3cn[nH]c3C[C@@H]1CC[C@@H]1[C@H]2CC[C@@]2(C)[C@H]1CC[C@]2(C)O | inactive
14 | C=CCON=C(C[C@H]1O[C@@H]2O[C@]3(C)CC[C@@H]4[C@H](C)CC[C@@H]([C@H]1C)[C@@]24OO3)[C@H]1O[C@@H]2O[C@]3(C)CC[C@H]4[C@H](C)CC[C@@H]([C@@H]1C)[C@@]24OO3 | 833 nM (active)
15 | c1cc2c(cc1[C@H]1OC[C@H]3[C@H]1CO[C@H]3c1ccc3c(c1)OCO3)OCO2 | inactive
16 | C=C1C[C@H]2[C@H]3CCC(=O)[C@@]3(C)CC[C@@H]2[C@@]2(C)C=CC(=O)C=C12 | inactive
17 | C[C@@H]1CC[C@H]2[C@@H](C)C(=O)O[C@@H]3O[C@@]4(C)CC[C@H]1[C@]32OO4 | inactive
18 | Clc1ccccc1C(c1ccccc1)(c1ccccc1)n1cccn1 | inactive
19 | O=S(=O)(F)Cc1ccccc1 | inactive
20 | C[C@@H]1[C@@H](CC(C[C@H]2O[C@@H]3O[C@]4(C)CC[C@@H]5[C@H](C)CC[C@@H]([C@H]2C)[C@@]35OO4)C[S+](=O)([O-])c2ccc(COC(=O)N(C)C)cc2)O[C@@H]2O[C@]3(C)CC[C@H]4[C@H](C)CC[C@@H]1[C@@]24OO3 (stereo not given in full) | 833 nM (active)

Row | Compound | Potency
21 | C[C@@]12OC(=O)[C@]1([C@@H](O)[C@@H]1C=CCCC1)NC(=O)[C@H]2CCCl | 235 nM (active)
22 | CC(NC(C)(C)C)C(=O)c1cccc(Cl)c1 (stereo not given) | inactive
23 | Cc1nc(-c2ccc(-c3ccc(C(=O)N4CCc5cc6c(cc54)C4(CCN(C)CC4)CO6)cc3)c(C)c2)no1 | inactive
24 | CNCC(O)c1ccc(O)cc1 (stereo not given) | inactive
25 | C[C@@H]1[C@H](O)[C@@H](C)C=CC=CCCC=CC=CC=CC=C[C@H](O[C@H]2O[C@@H](C)[C@H](O)[C@@H](N)[C@@H]2O)CC2O[C@](O)(C[C@@H](O)[C@H](O)CC[C@@H](O)C[C@@H](O)C[C@@H](O)CC(=O)O[C@H]1C)C[C@H](O)[C@H]2C(=O)O | inactive
26 | C[C@](O)(CS(=O)(=O)c1ccc(F)cc1)C(=O)Nc1ccc(C#N)c(C(F)(F)F)c1 | inactive
27 | NC1CC1c1ccccc1 (stereo not given) | inactive
28 | c1ccc(CCCN2CCN(CCOC(c3ccccc3)c3ccccc3)CC2)cc1 | inactive
29 | CC=C(C)C(=O)O[C@H]1C(C)=C2[C@@H]3OC(=O)[C@@](C)(O)[C@@]3(O)[C@@H](OC(=O)CCC)C[C@](C)(OC(C)=O)[C@@H]2[C@@H]1OC(=O)CCCCCCC | 93.5 nM (active)
30 | CC(=O)Nc1ccc(OC[C@](C)(O)C(=O)Nc2ccc([N+](=O)[O-])c(C(F)(F)F)c2)cc1 | inactive
31 | C[C@]12COC(=O)C[C@@H]1CC[C@@H]1[C@H]2CC[C@@]2(C)[C@H]1CC[C@]2(C)O | inactive
32 | CN1C(=O)CCS(=O)(=O)C1c1ccc(Cl)cc1 (stereo not given) | inactive
33 | COc1ccc2c(c1)[C@]13CCCCC1C(C2)N(C)CC3 (stereo not given in full) | inactive
34 | Cc1ccccc1-n1c(Cn2ncc3c(N)ncnc32)nc2cccc(C)c2c1=O | 372 nM (active)
35 | COc1cc2cc(c1Cl)N(C)C(=O)C[C@H](OC(=O)C(C)C)[C@]1(C)O[C@H]1[C@H](C)[C@@H]1C[C@@](O)(NC(=O)O1)[C@H](OC)C=CC=C(C)C2 | inactive
36 | CN1CCN(c2ccc([N+](=O)[O-])c3no[n+]([O-])c23)CC1 | inactive
37 | C=C[C@@H]1CN2CCC1C[C@H]2[C@H](O)c1ccnc2ccccc12 (stereo not given in full) | inactive
38 | NCC1(CC(=O)O)CCCCC1 | inactive
39 | C[C@H]1CCCC=CC2C[C@H](O)C[C@@H]2[C@H](O)C=CC(=O)O1 (stereo not given in full) | inactive
40 | CC(N[C@H]1C[C@H]1c1ccccc1)c1ccc2c(c1)OCCO2 (stereo not given in full) | inactive
